Bioassay records: PubChem, National Center for Advancing Translational Sciences (NCATS)
An excerpt weighted towards active compounds, which were near 9.3% of everything screened.
ELG1 genotoxic = inducers of genotoxicity in HEK293T ELG1-luciferase cells. HEK293T ELG1-luciferase reporter, luminescence, 16 h. Potency, µM (highest dose often 46 µM), without a hit: at the top dose activity change, positive = activation, hits mostly activators. actives 1.3% (n = 330,000). AID 504466; note: % of control where 0% means no effect; nearly all actives have a fitted effect of over 60% in size
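After overnight (16 hr) compound treatment at 37 °C, ELG1-luciferase HEK293T cells were lysed with ONE-Glo; luminescence quantified 30 min later at room temperature.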
ELG1 DNA repair = inhibitors of ELG1-dependent DNA repair in HEK293T cells; HEK293T ELG1-luciferase reporter, luminescence, 16 h; DNA damage induced by 5-fluorouridine; actives 2.3% (n = 330,000); Potency, µM (series often up to 46.1 µM), without a hit: at the top dose activity change, negative = inhibition, actives largely listed as inhibitors; AID 504467; note: % is set by controls: 0 for no effect and ±100 for the full control effect; nearly all actives have a fitted effect of over 55% in size
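DMSO vehicle served as the neutral condition. Each well held 2,000 cells given 5-fluorouridine plus compound; after 16 hr at 37 °C/5% CO2, ONE-Glo was added and luciferase measured 30 min later.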
FLuc counter = inhibits or activates purified firefly luciferase, miR-21 counter-screen. purified FLuc, Km substrates, luminescence inhibition. Potency, µM (top dose mostly 57.5 µM), without a hit: top-dose activity change, negative = inhibition, usual class: inhibitors. actives 6.9% (n = 360,000). AID 588342;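 note: plate controls were vehicle for no effect and reference inhibitor for full effect; nearly all actives have a fitted effect of over 55% in size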
Target sequence (P08659 whole entry, looked up): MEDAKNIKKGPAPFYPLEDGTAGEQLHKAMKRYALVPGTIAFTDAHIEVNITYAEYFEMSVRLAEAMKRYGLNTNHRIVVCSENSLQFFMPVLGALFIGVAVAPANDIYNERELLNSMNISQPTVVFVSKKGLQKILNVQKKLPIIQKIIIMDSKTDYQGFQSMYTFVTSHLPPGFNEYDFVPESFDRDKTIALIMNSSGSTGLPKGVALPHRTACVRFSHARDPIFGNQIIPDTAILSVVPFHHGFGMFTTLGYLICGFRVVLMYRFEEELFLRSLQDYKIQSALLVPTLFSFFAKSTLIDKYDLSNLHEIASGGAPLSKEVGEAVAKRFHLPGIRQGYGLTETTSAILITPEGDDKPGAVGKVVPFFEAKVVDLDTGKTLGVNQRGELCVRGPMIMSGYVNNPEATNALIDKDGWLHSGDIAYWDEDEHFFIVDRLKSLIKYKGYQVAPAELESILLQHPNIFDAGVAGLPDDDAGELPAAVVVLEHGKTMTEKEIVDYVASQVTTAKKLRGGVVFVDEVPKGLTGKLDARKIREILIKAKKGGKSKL
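Purified P. pyralis luciferase (10nM final) with 10uM D-luciferin and 10uM ATP (Km levels) in 50mM Tris acetate pH 7.5, 10mM Mg acetate, 0.01% Tween-20, 0.05% BSA; qHTS 6-point titration, ~60 µM downward; luminescence read.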
NPC1 prom act = activators of NPC1 promoter; Huh7 NPC1 promoter luciferase reporter, 24 h; Potency, µM (titrated, usually from 9.22 µM), without a hit: at the top dose activation, most hits filed as activators; actives 2.4% (n = 320,000); AID 485313; note: % of control where 0% means no effect; nearly all actives have a fitted effect of over 60% in size
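Stably transfected Huh7 (NPC1 promoter→luciferase), 1500 cells/well in Opti-MEM + 10% FBS, 2 h settle, then compound 24 h at 37 °C. Luminescence after 10 min with Amplite reagent.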
Rab9 promoter act = activators of Rab9 promoter; Huh7 Rab9 promoter-luciferase reporter, luminescence, 24 h; Potency, µM (titrated, usually from 9.22 µM), without a hit: at the top dose activation, negative = inhibition, actives largely listed as activators; actives 2.8% (n = 320,000); note: % of control where 0% means no effect; nearly all actives have a fitted effect of over 60% in size
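Huh7 cells stably carrying Rab9 promoter–luciferase reporter, plated 1500 cells/well, compound added after 2 h and incubated 24 h at 37 °C; luciferase luminescence then read after 10 min with detection reagent.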
SMN2 splice up = increases expression of the SMN2 splice variant | HEK293 SMN2-luciferase splicing reporter, luminescence, 30-36 h | Potency, µM (doses to about 46.1 µM), for inactives: top-dose activity change, positive = activation, actives largely listed as activators | actives 2.8% (n = 210,000); note: % of control where 0% means no effect; nearly all actives have a fitted effect of over 55% in size
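HEK293 cells carry an SMN2 minigene-luciferase reporter in which exon 7 inclusion puts luciferase in frame. Cells were seeded at 2000 cells/well, attached for 10-12 hours, then exposed to compounds for 30-36 hours at 37C before ONE-Glo luminescence.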
The depositor's hits bear a star; ? = inconclusive; . = no result given; [ ] = another dose, or the depositor's remark. Calls come from the whole dose curve; as a rule, active = well fitted curve in the direction sought with a large enough effect; inconclusive = small, poorly fitted or top-dose-only effect, or another doubt; inactive = no such curve, though single readings can be large; an effect the other way counts as inactive or inconclusive. Potency is the fitted concentration of half-maximal effect.

SMILES	ELG1 genotoxic	ELG1 DNA repair	FLuc counter	NPC1 prom act	Rab9 promoter act	SMN2 splice up
COc1ccc(OCC(=O)Nc2ccc(N3CCN(Cc4ccccc4F)CC3)cc2)cc1	3.3%	?	0.2%	11.9%	-2.2%	.
c1ccc(-c2ccc(CN3CCSCC3)cc2)cc1	4.8%	?	26.9µM*	10.8%	0.1%	.
COc1ccc(NC(=O)c2ccc3c(c2)c(C)c(C)n3Cc2ccc(F)cc2)c(OC)c1	.	.	4.4%	.	.	.
CSc1cccc(NC(=S)N2CCC(c3ccccc3)C2)c1 (configuration not stated)	13.2%	?	15.1µM*	18.5%	13.8%	.
Cc1cccc(C)c1NC(=O)CCCSc1nnc(-c2ccc(Cl)cc2)n1-c1ccccc1	-5.6%	20.6µM*	0.9%	-5.4%	-12.0%	-64.9%
Cc1cc(O)c(C(=O)/C=C/c2ccccc2O)c(=O)o1	-3.3%	-2.9%	-7.6%	1.7%	1.7%	.
O=C(CCc1nnc(Cc2cccc(C(F)(F)F)c2)o1)NCC(F)(F)F	6.4%	21.4%	-9.9%	-0.4%	-3.2%	9.1%
Cc1ccc(-c2nnc3ccc(SCC(=O)N4CCCc5ccccc54)nn23)cc1	-7.4%	18.4µM*	0.5%	-3.0%	-8.3%	2.7%
CSc1nc2sc3c(c2c(=O)n1C)CCC3	2.8%	11.2%	-5.9%	-0.3%	-1.6%	.
COCCn1c(SCc2ccc(C(=O)OC)o2)nc2cc(Cl)ccc2c1=O	-1.4%	?	-1.2%	0.7%	3.55µM*	-9.1%
Cc1ccccc1OCCN1C(=O)C(=O)c2cccc(C)c21	0.8%	10.0%	0.9%	0.1%	-0.3%	-9.3%
CCOC(=O)c1c(NC(=O)c2ccc(F)cc2)sc2c1CCC(CC)C2 (configuration not stated)	.	.	-4.7%	.	.	-8.3%
Cc1ccc(C(=O)N2CCN(c3ccc(NC(=S)NC(=O)c4cccs4)cc3)CC2)cc1	-10.1%	?	0.7%	-12.2%	-23.3%	.
CCC(=O)Nc1cc(-c2cc3ccccc3oc2=O)ccc1OC	?	?	-2.8%	?	0.794µM*	1.12µM*
CCC(=O)Nc1ccccc1Nc1cc(C#N)c(C#N)cc1[N+](=O)[O-]	-0.1%	-3.9%	-0.1%	-2.4%	-8.1%	-4.3%
COc1cccc(N=Nc2ccc3cccnc3c2O)c1	16.4µM*	2.31µM*	8.49µM*	19.9%	11.1%	.
COc1cc(CCC(=O)Nc2ccc(C)c(S(=O)(=O)N(C)C)c2)cc(OC)c1OC	-1.3%	9.2µM*	0.4%	-6.7%	-5.8%	-7.9%[1.84 µM]
c1ccc(-n2ncc3c(NC4CCCCCC4)ncnc32)cc1	?	?	2.69µM*	1.78µM*	1.78µM*	.
CCCCCCCn1ccc(=N)cc1	-15.5%	?	0.0%	-31.1%	-27.9%	-90.0%
CCCc1c(O)nc(SC2CC(=O)N(c3ccc(OC)cc3)C2=O)[nH]c1=O (configuration not stated)	-0.2%	5.5%	6.8%	2.7%	-0.9%	.
CCn1c(C)c(C)c2cc(C(=O)NCC(C)c3ccccc3)ccc21 (configuration not stated)	.	.	-6.0%	.	.	.
O=C(CNC(=O)c1ccc(Br)o1)Nc1ccc(N2CCCCCC2)cc1	2.8%	11.9%	?	-4.2%	-1.3%	.
COc1ccc(C2SCCN2S(=O)(=O)c2ccc(F)cc2)cc1OC (configuration not stated)	-3.9%	-3.2%	5.5%[2.3 µM]	-1.4%	0.1%	-31.8%
O=C(N/N=C/c1ccc2c(c1)OCO2)c1sc2cc(Cl)ccc2c1Cl	6.5%	13.3%	?	-0.5%	-4.8%	5.4%
CCCN1Cc2cccc(C(=O)Nc3ccc(C)cc3)c2C1=O	-7.1%	21.8%	-14.5%	-3.2%	-1.3%	-4.1%
SMILES	ELG1 genotoxic	ELG1 DNA repair	FLuc counter	NPC1 prom act	Rab9 promoter act	SMN2 splice up
CCc1ccc(-n2c(C)n[nH]c2=S)cc1	2.6%	14.8%	-1.2%	-1.1%	-0.2%	.
CCc1nnc(NS(=O)(=O)c2ccc(N/C=C\C(=O)c3ccc(C)cc3)cc2)s1	8.5%	?	19µM*	-0.4%	-7.1%	23.1%
COc1ccc(-n2nc(C)cc2N)cc1	0.5%	?	-3.5%	-0.3%	-1.4%	.
O=C(O)c1ccc(N=Nc2c(-c3ccccc3)[nH]oc2=O)cc1	17.1%	?	10.7µM*	?	?	.
CCOc1cccc(/C=N/NC(=O)c2ccc3c(c2)OCCO3)c1O	?	?	2.39µM*	-30.3%	-40.9%	.
Cc1ccc(C)c(OCCn2cc(/C=C(\C#N)C(=O)NCC3CCCO3)c3ccccc32)c1 (configuration not stated)	-8.1%	16.4µM*	-8.8%	-3.0%	-7.5%	-16.9%
O=C(CCCn1c(=S)[nH]c2cc3c(cc2c1=O)OCO3)N1CCN(c2ccc(Cl)cc2)CC1	-4.1%	23.1µM*	3.1%	-6.0%	1.8%	-60.0%
CCS(=O)(=O)N1CCc2cc(C(=O)NCc3ccccc3)ccc21	.	.	-6.1%	.	.	.
CCNC(=S)/N=C(\N)Nc1nc(C)c2cc(C)ccc2n1	?	?	6.01µM*	3.55µM*	2.82µM*	.
O=[N+]([O-])c1cccnc1N1CCN(c2ccc(F)cc2)CC1	-1.4%	3.5%	-2.1%	0.4%	1.0%	-8.8%
Cc1ccc(N=Nc2ccc(O)cc2)c(Br)c1	11.6µM*	?	3.38µM*	?	3.16µM*	.
COc1ccc(NC(=O)C2CCN(S(=O)(=O)c3ccc4c(c3)NC(=O)C(C)S4)CC2)cc1 (configuration not stated)	-8.2%	?	-0.2%	-15.6%	0.8%	.
Cc1ccc(S(=O)(=O)N2CCOCC2)cc1C(=O)Nc1nc(-c2cccnc2)cs1	-24.1%	11.6µM*	3.3%	-3.6%	-3.2%	4.8%
CC1CCCCC1NC(=O)COC(=O)c1ccc2c(=O)n3c(nc2c1)CCC3 (configuration not stated)	0.9%	-3.9%	.	.	.	.
O=C(CCCOc1ccc(Br)cc1)NCCc1ccc(OC(F)F)cc1	-13.2%	-9.5%	4.0%	-5.0%	0.1%	.
S=c1nc(-c2csc3c2CCCC3)[nH][nH]1	-3.0%	0.6%	?	-2.6%	-1.6%	.
Cc1ccccc1OCC1Cc2c(nc(N)c(C#N)c2N)O1 (configuration not stated)	?	?	13.5µM*	?	?	.
Cc1ccc(CNC(=O)CCCOc2cc(=O)n(C)c3ccccc23)o1	?	?	-1.6%	-10.4%	-0.2%	?
Cc1ccc(C)c(S(=O)(=O)N2CCCC2CNC(=O)C(=O)NCc2ccccc2C)c1 (configuration not stated)	-13.6%	14.6µM*	3.5%	0.3%	-1.7%	.
CCc1ccc(NC(=O)C(CC)n2c(=O)c(C(F)(F)F)nc3ccccc32)cc1 (configuration not stated)	.	.	-0.5%	.	.	.
